Experimental data: the supplement of paper PMC11732987, “Enantioselective OTUD7B fragment discovery through chemoproteomics screening and high-throughput optimisation” (Communications Chemistry, 2025)

What was measured:
Assay in all cases: log2 ratio of Biotin-Ahx-Ub-VS probe labelling (fragment/DMSO); higher = less target engagement (more negative = stronger competition), active = hit call of the paper (q ≤ 0.05, log2 ratio ≤ -1)
Settings in all cases: compound concentration: 200 uM; treatment time: 3 h
USP34 = USP34 (UniProt Q70CQ2)
Chain of USP34 (Q70CQ2 whole entry, the tested form may be a part): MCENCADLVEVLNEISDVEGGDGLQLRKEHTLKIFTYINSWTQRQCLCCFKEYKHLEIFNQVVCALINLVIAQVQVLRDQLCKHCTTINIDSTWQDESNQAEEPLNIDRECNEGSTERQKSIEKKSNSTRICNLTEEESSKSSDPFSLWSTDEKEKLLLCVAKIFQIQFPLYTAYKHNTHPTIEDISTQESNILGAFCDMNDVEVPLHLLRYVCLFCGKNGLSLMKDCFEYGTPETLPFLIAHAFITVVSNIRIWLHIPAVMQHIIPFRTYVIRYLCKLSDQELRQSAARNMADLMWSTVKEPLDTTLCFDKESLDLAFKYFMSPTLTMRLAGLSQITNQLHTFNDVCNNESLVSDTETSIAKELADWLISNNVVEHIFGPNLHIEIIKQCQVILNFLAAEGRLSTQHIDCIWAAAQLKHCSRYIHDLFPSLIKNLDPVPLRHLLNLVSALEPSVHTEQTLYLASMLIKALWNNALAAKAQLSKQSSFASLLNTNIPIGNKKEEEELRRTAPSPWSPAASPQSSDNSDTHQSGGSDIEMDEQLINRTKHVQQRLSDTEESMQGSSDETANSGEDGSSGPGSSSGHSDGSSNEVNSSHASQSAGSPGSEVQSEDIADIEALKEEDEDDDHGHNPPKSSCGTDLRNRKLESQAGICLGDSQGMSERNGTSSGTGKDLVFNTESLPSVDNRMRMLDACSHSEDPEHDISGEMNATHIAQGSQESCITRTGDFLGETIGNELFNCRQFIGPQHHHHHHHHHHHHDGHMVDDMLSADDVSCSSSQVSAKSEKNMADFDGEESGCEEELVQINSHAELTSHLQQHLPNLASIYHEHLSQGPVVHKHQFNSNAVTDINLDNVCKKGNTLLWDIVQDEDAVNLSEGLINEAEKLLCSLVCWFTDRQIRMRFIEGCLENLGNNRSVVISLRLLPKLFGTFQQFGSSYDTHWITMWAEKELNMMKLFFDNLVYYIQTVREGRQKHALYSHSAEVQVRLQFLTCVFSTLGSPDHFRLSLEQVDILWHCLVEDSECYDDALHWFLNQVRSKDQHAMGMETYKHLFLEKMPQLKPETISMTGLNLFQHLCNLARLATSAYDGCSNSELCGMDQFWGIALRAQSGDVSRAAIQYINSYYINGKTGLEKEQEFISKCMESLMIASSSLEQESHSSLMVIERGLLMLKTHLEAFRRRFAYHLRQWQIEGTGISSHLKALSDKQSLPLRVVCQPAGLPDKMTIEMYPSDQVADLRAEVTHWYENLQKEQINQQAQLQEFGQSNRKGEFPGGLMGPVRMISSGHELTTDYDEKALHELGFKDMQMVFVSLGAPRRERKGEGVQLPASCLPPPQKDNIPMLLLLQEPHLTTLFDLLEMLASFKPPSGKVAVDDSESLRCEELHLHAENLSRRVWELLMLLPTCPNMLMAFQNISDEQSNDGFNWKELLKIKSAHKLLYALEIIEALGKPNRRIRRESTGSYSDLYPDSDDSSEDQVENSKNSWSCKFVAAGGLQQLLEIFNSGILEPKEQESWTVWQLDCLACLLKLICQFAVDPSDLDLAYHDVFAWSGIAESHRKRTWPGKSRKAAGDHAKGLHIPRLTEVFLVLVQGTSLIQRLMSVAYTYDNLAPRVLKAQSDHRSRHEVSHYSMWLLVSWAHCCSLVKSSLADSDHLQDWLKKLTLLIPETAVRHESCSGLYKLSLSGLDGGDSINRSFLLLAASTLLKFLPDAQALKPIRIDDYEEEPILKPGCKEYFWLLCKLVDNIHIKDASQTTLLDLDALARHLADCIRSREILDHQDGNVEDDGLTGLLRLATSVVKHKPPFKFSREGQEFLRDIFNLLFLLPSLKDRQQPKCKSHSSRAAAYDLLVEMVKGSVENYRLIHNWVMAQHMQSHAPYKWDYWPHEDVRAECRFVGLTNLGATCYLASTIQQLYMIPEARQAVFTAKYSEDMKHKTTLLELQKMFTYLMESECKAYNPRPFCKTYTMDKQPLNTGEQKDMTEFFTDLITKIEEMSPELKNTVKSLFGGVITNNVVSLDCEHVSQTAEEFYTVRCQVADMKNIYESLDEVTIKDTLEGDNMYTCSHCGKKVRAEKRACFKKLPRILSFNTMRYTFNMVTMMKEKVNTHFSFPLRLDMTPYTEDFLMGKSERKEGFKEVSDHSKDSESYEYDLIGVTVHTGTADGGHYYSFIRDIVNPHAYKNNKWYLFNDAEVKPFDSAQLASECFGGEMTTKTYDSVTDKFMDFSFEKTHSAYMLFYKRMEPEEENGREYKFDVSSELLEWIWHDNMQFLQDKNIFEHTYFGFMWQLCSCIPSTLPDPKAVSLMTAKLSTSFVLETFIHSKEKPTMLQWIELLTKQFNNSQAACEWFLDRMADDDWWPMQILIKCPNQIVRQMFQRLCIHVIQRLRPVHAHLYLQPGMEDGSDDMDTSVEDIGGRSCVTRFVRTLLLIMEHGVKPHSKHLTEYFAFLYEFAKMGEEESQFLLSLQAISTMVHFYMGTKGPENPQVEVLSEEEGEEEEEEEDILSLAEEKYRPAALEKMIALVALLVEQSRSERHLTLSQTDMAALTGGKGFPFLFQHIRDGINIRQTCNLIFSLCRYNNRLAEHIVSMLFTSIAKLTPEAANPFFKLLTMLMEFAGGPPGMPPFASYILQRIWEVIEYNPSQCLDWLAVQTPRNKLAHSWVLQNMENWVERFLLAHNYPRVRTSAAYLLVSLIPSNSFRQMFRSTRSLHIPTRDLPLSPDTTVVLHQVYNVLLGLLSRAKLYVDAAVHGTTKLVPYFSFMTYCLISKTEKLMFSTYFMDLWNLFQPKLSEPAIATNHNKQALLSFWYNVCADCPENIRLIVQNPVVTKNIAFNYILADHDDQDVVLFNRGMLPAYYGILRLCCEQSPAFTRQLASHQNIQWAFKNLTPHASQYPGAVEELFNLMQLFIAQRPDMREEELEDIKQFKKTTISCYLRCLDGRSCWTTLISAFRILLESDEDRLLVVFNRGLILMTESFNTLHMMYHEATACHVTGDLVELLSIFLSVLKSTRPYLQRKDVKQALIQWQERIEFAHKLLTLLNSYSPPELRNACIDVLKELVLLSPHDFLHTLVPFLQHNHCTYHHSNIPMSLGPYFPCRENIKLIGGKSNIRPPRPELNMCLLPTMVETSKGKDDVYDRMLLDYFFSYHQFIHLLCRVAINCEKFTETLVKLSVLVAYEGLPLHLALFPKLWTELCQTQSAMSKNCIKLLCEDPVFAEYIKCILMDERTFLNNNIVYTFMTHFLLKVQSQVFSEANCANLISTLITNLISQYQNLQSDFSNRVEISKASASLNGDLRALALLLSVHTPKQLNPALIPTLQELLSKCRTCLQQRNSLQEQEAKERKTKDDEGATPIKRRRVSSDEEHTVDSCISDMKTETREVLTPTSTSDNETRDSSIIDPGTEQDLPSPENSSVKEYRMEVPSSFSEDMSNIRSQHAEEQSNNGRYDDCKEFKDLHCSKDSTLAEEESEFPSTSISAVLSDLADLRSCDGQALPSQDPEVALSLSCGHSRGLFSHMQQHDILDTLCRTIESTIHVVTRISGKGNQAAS
Method in brief: (§1)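 HEK293T lysate, 495 µg per sample in Tris/CHAPS/IGEPAL buffer with protease inhibitors, was treated in triplicate with fragment at 200 µM or vehicle for 3 h and then with Biotin-Ahx-Ub-VS at 0.5 µM final for 1 h. Labelled DUBs were NeutrAvidin-enriched, digested with LysC and trypsin, and run by diaPASEF LC-MS/MS. Spectronaut label-free quantities were global-median-normalised, and values are average log2 fragment/vehicle ratios by unpaired t-test on proteins with ≥2 unique peptides.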

USP36 = target: T1, USP36 (UniProt Q9P275)
T1 sequence (whole entry): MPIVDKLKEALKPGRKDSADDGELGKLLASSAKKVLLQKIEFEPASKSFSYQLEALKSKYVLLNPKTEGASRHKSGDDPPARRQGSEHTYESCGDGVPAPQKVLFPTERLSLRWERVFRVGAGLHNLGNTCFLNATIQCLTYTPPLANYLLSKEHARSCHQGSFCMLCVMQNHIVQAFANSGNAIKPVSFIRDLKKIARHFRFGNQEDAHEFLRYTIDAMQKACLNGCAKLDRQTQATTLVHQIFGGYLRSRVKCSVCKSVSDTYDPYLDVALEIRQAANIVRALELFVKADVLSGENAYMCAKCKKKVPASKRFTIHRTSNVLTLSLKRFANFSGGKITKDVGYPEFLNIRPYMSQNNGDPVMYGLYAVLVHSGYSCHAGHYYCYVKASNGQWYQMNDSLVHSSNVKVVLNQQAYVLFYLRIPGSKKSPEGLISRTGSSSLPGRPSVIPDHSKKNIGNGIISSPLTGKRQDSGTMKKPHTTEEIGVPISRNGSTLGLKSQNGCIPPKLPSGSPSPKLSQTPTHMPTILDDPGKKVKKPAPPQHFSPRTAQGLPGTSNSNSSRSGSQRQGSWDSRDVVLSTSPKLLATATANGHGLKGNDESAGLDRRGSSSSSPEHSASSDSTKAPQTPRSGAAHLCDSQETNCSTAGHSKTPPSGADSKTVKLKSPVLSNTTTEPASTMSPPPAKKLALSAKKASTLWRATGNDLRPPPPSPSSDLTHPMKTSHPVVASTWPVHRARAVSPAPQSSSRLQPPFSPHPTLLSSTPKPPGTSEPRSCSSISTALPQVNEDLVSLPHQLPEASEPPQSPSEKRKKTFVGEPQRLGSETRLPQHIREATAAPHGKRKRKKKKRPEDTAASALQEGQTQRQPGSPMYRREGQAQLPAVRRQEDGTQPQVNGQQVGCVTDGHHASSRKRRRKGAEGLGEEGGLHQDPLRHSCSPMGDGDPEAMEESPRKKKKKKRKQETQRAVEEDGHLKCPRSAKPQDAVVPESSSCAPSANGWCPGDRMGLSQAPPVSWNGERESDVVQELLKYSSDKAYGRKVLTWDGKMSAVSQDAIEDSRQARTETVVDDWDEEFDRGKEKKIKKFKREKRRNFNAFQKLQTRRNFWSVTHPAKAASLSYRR
Method in brief: as §1

USP38 = target: T2, USP38 (UniProt Q8NB14)
T2 sequence (whole entry): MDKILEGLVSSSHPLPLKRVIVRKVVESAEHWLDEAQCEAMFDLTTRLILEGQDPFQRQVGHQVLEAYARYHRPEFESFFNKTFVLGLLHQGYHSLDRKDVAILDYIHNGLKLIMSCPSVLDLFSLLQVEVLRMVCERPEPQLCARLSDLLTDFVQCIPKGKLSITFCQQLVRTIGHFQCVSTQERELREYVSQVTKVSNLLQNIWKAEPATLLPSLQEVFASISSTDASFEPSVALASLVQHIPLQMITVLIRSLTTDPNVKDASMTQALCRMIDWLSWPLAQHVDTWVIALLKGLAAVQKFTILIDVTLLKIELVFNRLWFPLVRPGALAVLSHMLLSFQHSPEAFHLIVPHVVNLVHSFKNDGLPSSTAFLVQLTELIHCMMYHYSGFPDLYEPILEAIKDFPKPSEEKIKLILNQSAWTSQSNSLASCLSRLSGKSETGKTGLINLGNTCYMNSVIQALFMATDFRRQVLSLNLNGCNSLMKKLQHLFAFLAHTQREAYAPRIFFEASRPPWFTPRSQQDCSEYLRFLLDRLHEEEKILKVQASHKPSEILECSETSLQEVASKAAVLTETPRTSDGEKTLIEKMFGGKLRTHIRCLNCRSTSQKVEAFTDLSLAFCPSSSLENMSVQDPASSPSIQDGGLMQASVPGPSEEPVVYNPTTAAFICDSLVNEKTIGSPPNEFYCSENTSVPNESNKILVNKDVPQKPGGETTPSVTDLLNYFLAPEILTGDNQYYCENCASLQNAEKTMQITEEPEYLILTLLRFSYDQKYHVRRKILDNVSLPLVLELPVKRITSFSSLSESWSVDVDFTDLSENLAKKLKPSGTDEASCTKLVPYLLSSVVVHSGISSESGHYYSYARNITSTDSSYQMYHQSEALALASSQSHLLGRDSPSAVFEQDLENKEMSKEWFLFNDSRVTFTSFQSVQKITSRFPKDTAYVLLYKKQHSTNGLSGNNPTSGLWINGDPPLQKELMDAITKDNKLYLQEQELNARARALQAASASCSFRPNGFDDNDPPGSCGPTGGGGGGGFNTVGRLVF
Method in brief: as §1

USP39 = target: T3, USP39 (UniProt Q53GS9)
T3 sequence (whole entry): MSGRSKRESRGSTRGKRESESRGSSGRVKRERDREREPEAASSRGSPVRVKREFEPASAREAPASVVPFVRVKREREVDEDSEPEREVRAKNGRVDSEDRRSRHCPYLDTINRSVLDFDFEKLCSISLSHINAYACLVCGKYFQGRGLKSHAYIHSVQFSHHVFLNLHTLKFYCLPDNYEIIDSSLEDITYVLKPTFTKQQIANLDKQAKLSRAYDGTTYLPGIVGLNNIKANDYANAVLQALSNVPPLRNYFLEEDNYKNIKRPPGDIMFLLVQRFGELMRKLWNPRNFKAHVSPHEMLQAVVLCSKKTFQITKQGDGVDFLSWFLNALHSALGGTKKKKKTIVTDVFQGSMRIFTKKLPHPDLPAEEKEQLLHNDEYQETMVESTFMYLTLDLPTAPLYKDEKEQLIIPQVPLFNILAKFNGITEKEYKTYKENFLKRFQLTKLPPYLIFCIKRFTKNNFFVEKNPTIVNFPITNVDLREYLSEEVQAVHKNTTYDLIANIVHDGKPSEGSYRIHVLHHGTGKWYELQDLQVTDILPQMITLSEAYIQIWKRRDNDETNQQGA
Method in brief: as §1

USP4 = target: T4, USP4 (UniProt Q13107)
T4 sequence (whole entry): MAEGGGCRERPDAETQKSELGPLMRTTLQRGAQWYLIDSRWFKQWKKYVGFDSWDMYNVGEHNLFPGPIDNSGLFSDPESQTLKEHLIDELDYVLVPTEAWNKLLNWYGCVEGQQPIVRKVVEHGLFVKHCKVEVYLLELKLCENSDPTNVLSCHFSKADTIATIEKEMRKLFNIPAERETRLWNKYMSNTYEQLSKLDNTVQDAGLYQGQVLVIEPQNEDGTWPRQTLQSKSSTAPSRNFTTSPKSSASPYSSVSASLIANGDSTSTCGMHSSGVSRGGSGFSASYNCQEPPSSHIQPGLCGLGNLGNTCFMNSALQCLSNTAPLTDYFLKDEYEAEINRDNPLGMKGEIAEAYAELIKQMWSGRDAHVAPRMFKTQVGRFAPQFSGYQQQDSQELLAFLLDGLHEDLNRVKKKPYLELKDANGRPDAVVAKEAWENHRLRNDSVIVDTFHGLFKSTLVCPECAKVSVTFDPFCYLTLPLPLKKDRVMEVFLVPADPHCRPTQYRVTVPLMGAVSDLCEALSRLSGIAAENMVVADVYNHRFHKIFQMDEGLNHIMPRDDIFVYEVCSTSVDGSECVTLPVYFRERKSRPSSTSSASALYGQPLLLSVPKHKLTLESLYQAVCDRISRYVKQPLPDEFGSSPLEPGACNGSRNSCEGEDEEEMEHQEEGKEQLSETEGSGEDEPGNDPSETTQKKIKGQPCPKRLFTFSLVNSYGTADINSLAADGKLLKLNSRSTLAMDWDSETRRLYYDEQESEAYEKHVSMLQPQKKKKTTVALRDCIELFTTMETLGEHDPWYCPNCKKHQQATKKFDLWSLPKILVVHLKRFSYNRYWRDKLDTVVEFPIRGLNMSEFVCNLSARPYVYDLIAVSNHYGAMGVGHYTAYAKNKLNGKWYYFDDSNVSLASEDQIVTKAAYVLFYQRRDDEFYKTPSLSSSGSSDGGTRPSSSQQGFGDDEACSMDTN
Method in brief: as §1

Measured: log2 ratio of Biotin-Ahx-Ub-VS probe labelling

CC1Cc2ccccc2N1C(=O)CCl (stereo not given)
inactive: USP34 -0.159 | USP36 0.0162 | USP38 -0.00784 | USP39 -0.0124 | USP4 -0.603
